In PubChem BioAssay (NCI) one finds growth inhibition data, which are given here for ten compounds.

Each structure is given as a SMILES string. This is part of a sample that, as a whole, favours compounds with a hit. Of some 79,000 tested, about 15% had one in any assay. Values without a mark were called inactive. Calls of active or inactive are those of the source. No stated cut-off is given here; in the data, active means growth inhibition above about 70%; inactive means the rest.

Test [1] in a line: NCI Yeast Anticancer Drug Screen. Data for the rad50 strain (AID 155).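 Further: 0% = growth of vehicle-only cultures of the same strain.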 Conditions: S. cerevisiae rad50 strain growth inhibition, active compounds read high. The method in brief: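 Cells are treated with compound, grown, and their growth is then scored against vehicle-only cultures of the same repair-deficient yeast strain.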
Test [2] is described as follows: NCI Yeast Anticancer Drug Screen. Data for the mec2-1 strain (AID 157). Particulars: S. cerevisiae mec2-1 strain, active compounds read high. The procedure, abridged:
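Test agents were screened against the mec2-1 yeast strain, with defined DNA repair or cell cycle alteration. Growth was scored as inhibition against vehicle-only controls.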

Test [3] in a line: NCI Yeast Anticancer Drug Screen. Data for the sgs1 mgt1 strain (AID 161).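 Further: 0% = growth of cultures given vehicle only.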 Particulars: S. cerevisiae sgs1 mgt1 strain, active compounds read high. The procedure, abridged:
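Mutant yeast exposed to compound; growth scored against vehicle-only wells.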

Test [4] in a line: NCI Yeast Anticancer Drug Screen. Data for the cln2 rad14 strain (AID 165).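 Further: 0% = growth equal to vehicle treated cultures.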 Conditions: S. cerevisiae cln2 rad14 strain, active compounds read high. The procedure, abridged: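 Growth of compound-exposed yeast (cln2 rad14 genotype) measured and expressed as inhibition relative to vehicle.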
The nature of test [5]: NCI Yeast Anticancer Drug Screen. Data for the bub3 strain (AID 167). Particulars: S. cerevisiae bub3 mutant strain, active compounds read high. The procedure, abridged: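 Part of a panel of yeast mutants defective in DNA damage repair or cell cycle regulation. Each strain is grown with compound, and inhibition is calculated relative to solvent-treated cultures.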
Test [6] in a line: NCI Yeast Anticancer Drug Screen. Data for the mlh1 rad18 strain (AID 175). Conditions: S. cerevisiae mlh1 rad18 strain growth inhibition, active compounds read high. The procedure, abridged: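 In this whole-cell yeast screen, a strain with altered DNA damage repair is challenged with compound, and its growth is measured against matched vehicle-treated controls.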
[7] abbreviates: at 5.0 µM (retest, dose inferred, filed as 0.5).
Setting [8] is: at 50.0 µM (retest, dose inferred, filed as 5.0).

`c1ccc2c(B(c3cccc4ccccc34)c3cccc4ccccc34)cccc2c1`: the growth inhibition in test [1] (setting [7]) was 0%; in test [1] (setting [8]), 98% (active); in test [1] (at 50.0 µM) it was 99.1% (active); in test [2] (setting [7]), 14%; in test [2] (setting [8]) it was 99% (active); in test [2] (at 50.0 µM), 98.9% (active). In addition, the growth inhibition in test [3] (setting [7]) is -20%; in test [3] (setting [8]) it was 99% (active); in test [3] (at 50.0 µM), 98.7% (active); in test [4] (setting [7]), 3%; in test [4] (setting [8]) it was 98% (active); in test [4] (at 50.0 µM), 98.7% (active). Besides, the growth inhibition in test [5] (setting [7]) was -4%; in test [5] (setting [8]), 99% (active); in test [5] (at 50.0 µM), 98.8% (active); in test [6] (setting [7]), 0%; in test [6] (setting [8]), 98% (active); in test [6] (at 50.0 µM), 97.4% (active).

For `COC(=O)C(=Cc1c[nH]c2ccccc12)C(=O)OC`, the growth inhibition in test [1] (setting [7]) is -12%; in test [1] (setting [8]), 0%; in test [1] (at 50.0 µM) it was 11.6%; in test [2] (setting [7]), 4%; in test [2] (setting [8]), 2%; in test [2] (at 50.0 µM) it was 30.3%. Moreover, the growth inhibition in test [3] (setting [7]) was -1%; in test [3] (setting [8]), -6%; in test [3] (at 50.0 µM) it was 4.55%; in test [4] (setting [7]) it was -1%; in test [4] (setting [8]), -4%; in test [4] (at 50.0 µM), 16.3%. Further, the growth inhibition in test [5] (setting [7]) is -3%; in test [5] (setting [8]) it was 2%; in test [5] (at 50.0 µM), 10.6%; in test [6] (setting [7]) it was -18%; in test [6] (setting [8]), -17%; in test [6] (at 50.0 µM), 10.8%.

In the case of `Cc1cc(C)c(S(=O)(=O)n2ccnc2)c(C)c1`, the growth inhibition in test [1] (setting [7]) was -15%; in test [1] (setting [8]), -45%; in test [1] (at 50.0 µM), -13.9%; in test [2] (setting [7]), 0%; in test [2] (setting [8]), -11%; in test [2] (at 50.0 µM) it was -29.6%. Further, the growth inhibition was -17% in test [3] (setting [7]); -4% in test [3] (setting [8]); -6.05% in test [3] (at 50.0 µM); -3% in test [4] (setting [7]); 8% in test [4] (setting [8]); 6.55% in test [4] (at 50.0 µM). Besides, the growth inhibition in test [5] (setting [7]) was -8%; in test [5] (setting [8]), -26%; in test [5] (at 50.0 µM), 10.3%; in test [6] (setting [7]) it was -36%; in test [6] (setting [8]) it was -77%; in test [6] (at 50.0 µM) it was -0.9%.

Consider `CC(c1ccccc1C(=O)O)c1cccc2ccccc12` (stereo not given), for which the growth inhibition was 4% in test [1] (setting [7]); 89% (active) in test [1] (setting [8]); 87.3% (active) in test [1] (at 50.0 µM); -3% in test [2] (setting [7]); 91% (active) in test [2] (setting [8]); 92.3% (active) in test [2] (at 50.0 µM). The growth inhibition was 6% in test [3] (setting [7]); 90% (active) in test [3] (setting [8]); 83.3% (active) in test [3] (at 50.0 µM); 6% in test [4] (setting [7]); 98% (active) in test [4] (setting [8]); 97.5% (active) in test [4] (at 50.0 µM). Moreover, the growth inhibition in test [5] (setting [7]) was -7%; in test [5] (setting [8]), 88% (active); in test [5] (at 50.0 µM) it was 91.5% (active); in test [6] (setting [7]), -12%; in test [6] (setting [8]) it was 92% (active); in test [6] (at 50.0 µM), 92.8% (active).

With `Clc1ccc(SSN2CCCCC2)cc1`, the growth inhibition in test [1] (setting [7]) is 2%; in test [1] (setting [8]), 65%; in test [1] (at 50.0 µM), 89% (active); in test [2] (setting [7]), -1%; in test [2] (setting [8]) it was 45%; in test [2] (at 50.0 µM) it was 80.3% (active). Further, the growth inhibition in test [3] (setting [7]) is 2%; in test [3] (setting [8]), 82% (active); in test [3] (at 50.0 µM), 87.8% (active); in test [4] (setting [7]) it was 6%; in test [4] (setting [8]) it was 17%; in test [4] (at 50.0 µM), 7.1%. Besides, the growth inhibition was -1% in test [5] (setting [7]); 70% (active) in test [5] (setting [8]); 77.7% (active) in test [5] (at 50.0 µM); 3% in test [6] (setting [7]); 84% (active) in test [6] (setting [8]); 88.4% (active) in test [6] (at 50.0 µM).

For `Cn1c(=O)[nH]c2nnc(-c3ccccc3)nc2c1=O`, the growth inhibition in test [1] (setting [7]) is 7%; in test [1] (setting [8]), 89% (active); in test [1] (at 50.0 µM), 56.6%; in test [2] (setting [7]) it was 6%; in test [2] (setting [8]), 92% (active); in test [2] (at 50.0 µM), 29.2%. In addition, the growth inhibition in test [3] (setting [7]) is 38%; in test [3] (setting [8]), 92% (active); in test [3] (at 50.0 µM), 61.5%; in test [4] (setting [7]), -3%; in test [4] (setting [8]) it was 89% (active); in test [4] (at 50.0 µM), -13.7%. Moreover, the growth inhibition in test [5] (setting [7]) is 8%; in test [5] (setting [8]), 93% (active); in test [5] (at 50.0 µM) it was 33.4%; in test [6] (setting [7]), 13%; in test [6] (setting [8]), 90% (active); in test [6] (at 50.0 µM), 68.1%.

As to `CC1(C)C=CC2=C(O1)C(=O)c1ccccc1C2=O`, the growth inhibition is 9% in test [1] (setting [7]); 76% (active) in test [1] (setting [8]); 39.6% in test [1] (at 50.0 µM); 8% in test [2] (setting [7]); 77% (active) in test [2] (setting [8]); -0.85% in test [2] (at 50.0 µM). For the same compound, the growth inhibition is 18% in test [3] (setting [7]); 88% (active) in test [3] (setting [8]); 73.2% (active) in test [3] (at 50.0 µM); -7% in test [4] (setting [7]); 12% in test [4] (setting [8]); 6.9% in test [4] (at 50.0 µM). Moreover, the growth inhibition is 67% in test [5] (setting [7]); 95% (active) in test [5] (setting [8]); 48.4% in test [5] (at 50.0 µM); 16% in test [6] (setting [7]); 89% (active) in test [6] (setting [8]); 44.5% in test [6] (at 50.0 µM).

Consider `CCS(=O)(=O)/C=C\S(=O)(=O)CC`, for which the growth inhibition in test [1] (setting [7]) was -154%; in test [1] (setting [8]), -117%; in test [1] (at 50.0 µM) it was 37.2%; in test [2] (setting [7]), -52%; in test [2] (setting [8]), -36%; in test [2] (at 50.0 µM), 47.5%. Besides, the growth inhibition was -64% in test [3] (setting [7]); -43% in test [3] (setting [8]); 47.3% in test [3] (at 50.0 µM); -49% in test [4] (setting [7]); -37% in test [4] (setting [8]); -12.7% in test [4] (at 50.0 µM). Further, the growth inhibition in test [5] (setting [7]) is -65%; in test [5] (setting [8]) it was -59%; in test [5] (at 50.0 µM), 88.3% (active); in test [6] (setting [7]), -147%; in test [6] (setting [8]) it was -70%; in test [6] (at 50.0 µM), 69%.

Turning to `CCOC(=O)C1SC(=Nc2ccc(Cl)cc2C)N=C1C` (stereo not given), the growth inhibition in test [1] (setting [7]) was 29%; in test [1] (setting [8]) it was 98% (active); in test [1] (at 50.0 µM), 89% (active); in test [2] (setting [7]), 25%; in test [2] (setting [8]), 97% (active); in test [2] (at 50.0 µM), 92.2% (active). Also, the growth inhibition was 32% in test [3] (setting [7]); 99% (active) in test [3] (setting [8]); 91.7% (active) in test [3] (at 50.0 µM); 22% in test [4] (setting [7]); 97% (active) in test [4] (setting [8]); 90.2% (active) in test [4] (at 50.0 µM). For the same compound, the growth inhibition is 24% in test [5] (setting [7]); 98% (active) in test [5] (setting [8]); 91.2% (active) in test [5] (at 50.0 µM); 35% in test [6] (setting [7]); 98% (active) in test [6] (setting [8]); 90% (active) in test [6] (at 50.0 µM).

For `Cc1ccc(S(=O)(=O)Oc2c([N+](=O)[O-])cc(C)cc2[N+](=O)[O-])cc1`, the growth inhibition in test [1] (setting [7]) is 29%; in test [1] (setting [8]) it was 54%; in test [1] (at 50.0 µM), 96.6% (active); in test [2] (setting [7]), 10%; in test [2] (setting [8]) it was 29%; in test [2] (at 50.0 µM), 97.6% (active). For the same compound, the growth inhibition was 14% in test [3] (setting [7]); 21% in test [3] (setting [8]); 98.2% (active) in test [3] (at 50.0 µM); -1% in test [4] (setting [7]); 17% in test [4] (setting [8]); 82.7% (active) in test [4] (at 50.0 µM). In addition, the growth inhibition is 5% in test [5] (setting [7]); 34% in test [5] (setting [8]); 94% (active) in test [5] (at 50.0 µM); 17% in test [6] (setting [7]); 59% in test [6] (setting [8]); 95.1% (active) in test [6] (at 50.0 µM).
